Results on 37 compounds are retold here after PubChem BioAssay (NCI).

This is part of a sample that, as a whole, favours compounds with a hit. Of some 79,000 tested, about 15% had one in any assay. Unmarked numbers belong to inactive results. Active and inactive are the calls of the source. Cut-off read from the data, not from the text of the source: active = growth inhibition above about 70%; inactive = the rest.

The nature of test [1]: NCI Yeast Anticancer Drug Screen. Data for the rad50 strain (AID 155).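 Note: 0% = growth of vehicle-only cultures of the same strain.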 As to conditions: S. cerevisiae rad50 strain growth inhibition; at 50.0 µM; hits give high values. The gist of the method:
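A DNA repair-deficient yeast mutant serves as the test organism; compound-induced growth inhibition is calculated against vehicle-treated cells.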

A short description of test [2]: NCI Yeast Anticancer Drug Screen. Data for the mec2-1 strain (AID 157). As to conditions: S. cerevisiae mec2-1 strain, at 50.0 µM, hits give high values. A digest of the protocol: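 Mutant yeast (mec2-1) grown with compound; growth inhibition relative to vehicle control reported.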
Test [3] can be described thus: NCI Yeast Anticancer Drug Screen. Data for the sgs1 mgt1 strain (AID 161).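 Note: 0% = growth of cultures given vehicle only.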 As to conditions: S. cerevisiae sgs1 mgt1 strain, at 50.0 µM, hits give high values. The gist of the method: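 Percent growth inhibition was derived by comparing compound-exposed mutant yeast with vehicle-exposed cultures. The strain carries alterations in DNA damage repair.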
Test [4] in a line: NCI Yeast Anticancer Drug Screen. Data for the cln2 rad14 strain (AID 165).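 Note: 0% = growth equal to vehicle treated cultures.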 As to conditions: S. cerevisiae cln2 rad14 strain, at 50.0 µM, hits give high values. A digest of the protocol:
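Readout is yeast growth inhibition versus vehicle-treated controls, using a strain with cln2 and rad14 alterations exposed to compound.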

Test [5] is described as follows: NCI Yeast Anticancer Drug Screen. Data for the bub3 strain (AID 167). As to conditions: S. cerevisiae bub3 mutant strain, at 50.0 µM, hits give high values. The gist of the method: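 Inhibition values come from growth of compound-treated mutant yeast normalised to vehicle-treated controls.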
Test [6] is described as follows: NCI Yeast Anticancer Drug Screen. Data for the mlh1 rad18 strain (AID 175). As to conditions: S. cerevisiae mlh1 rad18 strain growth inhibition; at 50.0 µM; hits give high values. The gist of the method: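 Genetically defined yeast (DNA repair-deficient) exposed to compounds; growth inhibition determined relative to vehicle.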

`CCn1c2ccc(N(C)C)cc2c2cc(N(C)C)ccc21`: the growth inhibition in test [1] was -25.4%; in test [2], -38.5%; in test [3], -24.1%; in test [4] it was -38.8%; in test [5], -18.5%; in test [6], -52.4%.
Regarding `Cc1c(Cl)cccc1NC(=O)Oc1ccccc1Cc1ccccc1`, the growth inhibition in test [1] is -0.8%; in test [2], 43.1%; in test [3] it was 40%; in test [4], -2.7%; in test [5], 67.5%; in test [6] it was 52.2%.
For `CCC(CO)N1CNC(=S)NC1` (configuration not stated), the growth inhibition in test [1] was -4.8%; in test [2], -14.1%; in test [3], 4.85%; in test [4], 0.8%; in test [5], 4.7%; in test [6], 0.3%.
For the compound `CCOC(=O)CC(=O)C(=O)NNC1=NCCN1`, the growth inhibition in test [1] is 7.15%; in test [2] it was 11.6%; in test [3] it was 23.6%; in test [4], 2.45%; in test [5], 13.3%; in test [6] it was 15.2%.
Turning to `Cn1c(N(CCO)CCO)cnc1[N+](=O)[O-]`, the growth inhibition in test [1] is 11.7%; in test [2] it was 8.8%; in test [3] it was -21.8%; in test [4] it was -16.4%; in test [5], -17.6%; in test [6] it was -4.8%.
Regarding `Nc1nnc2nc(CC(=O)Cc3ccccc3)c(CC(=O)Cc3ccccc3)nn12`, the growth inhibition in test [1] is 0.3%; in test [2], -5.55%; in test [3], 11.2%; in test [4], -17.9%; in test [5], 10.7%; in test [6] it was 9.35%.
Regarding `CCCOC(=O)c1cc(O)ccc1O`, the growth inhibition in test [1] is 1.15%; in test [2], -0.45%; in test [3], 14.9%; in test [4], -17.6%; in test [5], -2.55%; in test [6], -1.7%.
Consider `CC(O)C1CCCCC1O` (configuration not stated), for which the growth inhibition in test [1] is 5.15%; in test [2], -28.3%; in test [3], -2.85%; in test [4], -8.65%; in test [5], -9.6%; in test [6], -11.3%.
As for `COc1ccc(C=Nc2ccc(C(=O)O)cc2)cc1`, the growth inhibition was 0.5% in test [1]; 9.35% in test [2]; 1.45% in test [3]; -2.25% in test [4]; 13.9% in test [5]; -6.25% in test [6].
As to `CC(C)(C)c1cc(C[N+](C)(C)[O-])c(O)c(-c2ccccc2)c1`, the growth inhibition in test [1] is -0.65%; in test [2], -26.2%; in test [3] it was 2.05%; in test [4] it was -19.2%; in test [5], 6.35%; in test [6] it was -13.6%.
Regarding `CS(=O)(=O)c1nsc(N)n1`, the growth inhibition in test [1] is -14%; in test [2] it was -8.6%; in test [3], -5.25%; in test [4], 2.15%; in test [5] it was -0.1%; in test [6] it was 2.7%.
Regarding `O=C1CS(=O)(=O)c2ccccc21`, the growth inhibition is -11.4% in test [1]; 1.5% in test [2]; 1.5% in test [3]; -13.3% in test [4]; -8.8% in test [5]; 22.2% in test [6].
Consider `Cc1ccccc1C=O`, for which the growth inhibition in test [1] is -2.75%; in test [2] it was -32.6%; in test [3], 5.15%; in test [4] it was -3.35%; in test [5], -0.2%; in test [6], -0.85%.
In the case of `CC1=CC(NCCC(=O)O)NC(=O)N1` (configuration not stated), the growth inhibition is 4.25% in test [1]; -6.2% in test [2]; -18.1% in test [3]; -62.6% in test [4]; -1.75% in test [5]; -1.85% in test [6].
As to `CN(C)CCN1CCCN(C)CC1`, the growth inhibition in test [1] was -14.9%; in test [2], -13.8%; in test [3] it was -4.25%; in test [4] it was -17.2%; in test [5] it was -25.3%; in test [6], 5.4%.
In the case of `Cn1c(N)c2c(=O)n(C)c3c(c2c(C#N)c1=O)CCSc1ccccc1-3`, the growth inhibition in test [1] is -4.4%; in test [2], -6.35%; in test [3] it was 0.25%; in test [4], -36.5%; in test [5], -5.2%; in test [6], -1.9%.
Take `Clc1cc(Cl)nc(Nc2ccc3c(c2)CCC3)n1`: the growth inhibition was 23.9% in test [1]; 10.2% in test [2]; -1.15% in test [3]; -4.2% in test [4]; 3.9% in test [5]; 39.5% in test [6].
`CN(C)CCC(O)c1ccccc1` (configuration not stated): the growth inhibition in test [1] was 7.2%; in test [2] it was -1.25%; in test [3], 2.2%; in test [4], -20.5%; in test [5], -6.2%; in test [6], -22.6%.
Turning to `CCOC(CCCl)c1ccccc1` (configuration not stated), the growth inhibition in test [1] is 2.45%; in test [2], -12.4%; in test [3], -39.5%; in test [4] it was 7.85%; in test [5], 11.1%; in test [6], -10.3%.
Consider `Cc1ccc(C2(C)CC[C@@H]3C[C@@]32C)c(O)c1` (some centres not stated), for which the growth inhibition was 91.2% (active) in test [1]; 93.8% (active) in test [2]; 93.5% (active) in test [3]; 92.2% (active) in test [4]; 92.7% (active) in test [5]; 91.8% (active) in test [6].
For `CC(=O)N(C(C)=O)C1=C(c2ccccc2)C(=O)c2ccccc21`, the growth inhibition in test [1] was 13.2%; in test [2] it was 22.2%; in test [3], 14%; in test [4], -0.75%; in test [5], -2.95%; in test [6], 40.1%.
As to `NC(=O)Nc1ccc2ccccc2c1`, the growth inhibition is 8.8% in test [1]; -9.75% in test [2]; 1.65% in test [3]; -3.95% in test [4]; -19.8% in test [5]; -5.25% in test [6].
As for `N=C(N)N1CCc2ccccc2C1`, the growth inhibition in test [1] is -5.55%; in test [2], 7.3%; in test [3], -2%; in test [4], -3.35%; in test [5], -28.9%; in test [6] it was 2.65%.
For `CCCCC1(CC)COC2(CCCC2)OC1`, the growth inhibition in test [1] is 18.6%; in test [2], 2.25%; in test [3] it was -11.6%; in test [4], 3.2%; in test [5] it was -9.7%; in test [6] it was 12.4%.
Regarding `CN(C)C(=S)N(C)C`, the growth inhibition in test [1] is -37.1%; in test [2] it was -33%; in test [3], -17.4%; in test [4] it was 0.45%; in test [5], -23.2%; in test [6] it was -23.7%.
For the compound `S=c1nn[nH]n1C1CCCCC1`, the growth inhibition was 8.05% in test [1]; -14.3% in test [2]; -1.8% in test [3]; 4.1% in test [4]; 0.85% in test [5]; 9.95% in test [6].
On to `CC(C(=O)O)n1c(=O)ssc1=O` (configuration not stated), for which the growth inhibition in test [1] is 1.95%; in test [2], 3.05%; in test [3] it was 1.3%; in test [4] it was -9.25%; in test [5], -8.7%; in test [6], 0%.
In the case of `CC(=O)c1cc2ccccc2o1`, the growth inhibition is 17.6% in test [1]; 1.4% in test [2]; -4% in test [3]; 0.05% in test [4]; -6.7% in test [5]; 4.6% in test [6].
`COc1cccc(C2CC(C)(N3CCCC3)Oc3cc4c(cc32)OCO4)c1O` (configuration not stated): the growth inhibition was 7.5% in test [1]; 13.9% in test [2]; 10% in test [3]; 13.8% in test [4]; 28.6% in test [5]; -10.2% in test [6].
Regarding `CC(C)[Si](C#CC[Si](C(C)C)(C(C)C)C(C)C)(C(C)C)C(C)C`, the growth inhibition is -13.8% in test [1]; -6% in test [2]; -17.4% in test [3]; -17.6% in test [4]; -20.3% in test [5]; -9.35% in test [6].
`CC1CCC(=O)N1c1ccc(N)cc1` (configuration not stated): the growth inhibition in test [1] was -19%; in test [2], -15.5%; in test [3] it was -15.2%; in test [4], 11.2%; in test [5] it was -23.3%; in test [6] it was 10.1%.
In the case of `COc1ccc2[nH]cc(CN3CCC(CO)(c4ccccc4)CC3)c2c1`, the growth inhibition is 13.4% in test [1]; 1.2% in test [2]; -16.4% in test [3]; 6.9% in test [4]; 5.95% in test [5]; 3.55% in test [6].
Take `Cc1ccc(N=Cc2cc(Br)ccc2O)cc1Cl`: the growth inhibition was 98.6% (active) in test [1]; 99% (active) in test [2]; 99.1% (active) in test [3]; 95% (active) in test [4]; 98.7% (active) in test [5]; 96.8% (active) in test [6].
Consider `Cc1cccc(C)c1NC(=S)N(CCC#N)C1CC(C)CC(C)(C)C1` (configuration not stated), for which the growth inhibition in test [1] was 3.45%; in test [2] it was 4.35%; in test [3] it was 19.6%; in test [4], -2.8%; in test [5], 19.9%; in test [6], -20%.
Regarding `COc1ccc(C(=O)c2ccc(C(=O)O)cc2)c(OC)c1`, the growth inhibition in test [1] was -5.4%; in test [2], -17.5%; in test [3] it was -14.6%; in test [4], -48.6%; in test [5], 5.95%; in test [6] it was -27.6%.
As to `CC(C)CNN(CC(C)C)C(N)=O`, the growth inhibition in test [1] is -32.7%; in test [2] it was -25%; in test [3] it was -19.8%; in test [4] it was -24.7%; in test [5], -25.6%; in test [6], -20.1%.
As for `[CH3][Ge]([CH3])([CH3])/[C](=[C](\c1ccccc1)[Ge]([CH3])([CH3])[CH3])c1ccccc1`, the growth inhibition in test [1] is 39.6%; in test [2] it was -3.5%; in test [3], 10%; in test [4], 9.6%; in test [5], -1.5%; in test [6] it was 9.65%.
